# According to PubChem BioAssay (Tox21):
# Records with an inconclusive call do not appear. Entries that show only a call come without a potency. Activity calls are given as the source filed them. Calls follow the shape of the dose curve; as a rule, active = well fitted activation curve with a large enough effect in the repeat runs; inconclusive = weak or mixed curves; inactive = flat fitted curve, though single readings scatter.
# Assay: A CellTox Green Cytotoxicity Assay to monitor cytotoxicity in HepG2 cells - 8 hour (AID 1224890); also: nearly all actives have a fitted effect of over 45% in size
# Details: CellTox Green fluorescence; series mostly up to 76.8 µM
# Text: National Center for Advancing Translational Sciences [NCATS]
# NIH Chemical Genomics Center [NCGC]
# U.S. Environmental Protection Agency [EPA]
# National Institutes of Environmental Health Sciences [NIEHS]
# National Toxicology Program [NTP]
# Cell-based models are critical for drug discovery. Determining the natural cytotoxic effects resulting from test compounds is an essential research activity. A CellTox Green Cytotoxicity Assay to monitor cytotoxicity in real time of continues cell culture during 40 hours of the compound treatment was used to screen Tox21 10K library compounds in HepG2 cells. CellTox Green Cytotoxicity Assay is a nonlytic, homogeneous, biofluorescent method to measure cytotoxicity in cell culture after experimental manipulation. The assay system uses a proprietary asymmetric cyanine dye that is excluded from viable cells but preferentially stains the dead cell's DNA. […] Viable cells produce no appreciable increases in fluorescence. Therefore, the fluorescence signal produced by the binding interaction with dead cell DNA is proportional to cytotoxicity.
# The mixture of HepG2 cell suspension and reagents were dispensed at 600cells/6 ul/well in 1536-well tissue culture treated black solid bottom plates using a Multidrop dispenser. After the assay plates were incubated at a 37 C/5% CO2 incubator for 5 hours, 23 nL of compounds dissolved in DMSO, positive and negative controls was transferred to the assay plate by a pintool work station. The plates were incubated at 37 C for 40 hours. The fluorescence intensity were measured at 0h, 8h, 16h, 24h, 32h and 40h time points using ViewLux plate reader during compound treatment.
SMILES,Potency,cytotoxicity increase
CN(C)N=Nc1ccccc1,inactive,
CO,inactive,
[O-][N+](=Nc1ccccc1)c1ccccc1,inactive,
CC1(C)OC(=O)Nc2ccc(Br)cc21,inactive,
CCCOCC(C)OCC(C)O (stereo not given),inactive,
O=c1[nH]c2ccccc2c(=O)n1CCCl,inactive,
NCCNC(=O)c1ccc(Cl)cn1,inactive,
CC(CCO)CCCC(C)(C)O (stereo not given),inactive,
COC(=O)CCCCCCCCC(=O)OC,inactive,
CC(C)COC(=O)C(C)C,inactive,
O=[N+]([O-])c1ccc(CCO)cc1,inactive,
CCCCc1ccc2cccc(S(=O)(=O)O)c2c1,inactive,
CC(C)=CCC/C(C)=C/C(=O)O,inactive,
NC(=S)Nc1cccc2ccccc12,,0.879% [at 6.97 µM] (inactive)
CC(C)(O)Cc1ccccc1,inactive,
c1ccc(SCCSc2ccccc2)cc1,inactive,
CC(=O)NC(Cc1ccccc1)C(=O)O (stereo not given),inactive,
C=CCn1c(=O)n([C@@H]2O[C@H](CO)[C@@H](O)[C@H]2O)c2nc(N)[nH]c(=O)c21,inactive,
Cc1nc(-c2ccc(OCC(C)C)c(C#N)c2)sc1C(=O)O,inactive,
COC[C@H](c1ccc(C(F)(F)F)cc1)N1CCN(C2(C)CCN(C(=O)c3c(C)ncnc3C)CC2)C[C@H]1C,inactive,

SMILES,Potency,cytotoxicity increase
COc1cc(CCC(C)=O)ccc1O,inactive,
CCCCN(CCO)CCO,inactive,
Nc1nc(F)nc2c1ncn2[C@@H]1O[C@H](CO)[C@@H](O)[C@@H]1O,inactive,
C=CCOc1nc(OCC=C)nc(OCC=C)n1,inactive,
CC(C)CCCC(C)NCCC(C)C (stereo not given),inactive,
CCCCC=O,inactive,
NC(=O)c1c(Cl)cccc1Cl,inactive,
Nc1ccc2cc(S(=O)(=O)O)ccc2c1,inactive,
CNc1ncnc2nc[nH]c12,inactive,
Cc1ccc(N)cc1[N+](=O)[O-],inactive,
COc1cc(C(=O)N2CCOCC2)cc(OC)c1OC,inactive,
O=c1[nH]c(=O)n([C@H]2O[C@H](CO)[C@@H](O)[C@@H]2O)cc1/C=C\Br,inactive,
CC(C)[C@H](N)C(=O)OCCOCn1cnc2c(=O)[nH]c(N)nc21,inactive,
O=S(=O)(c1cccc2cnccc12)N1CCCNCC1,inactive,
NC(=O)Nc1nc2ccccc2[nH]1,inactive,
c1ccc(CCCc2ccccn2)cc1,inactive,
CCOC(=O)Nc1ccc2c(c1)N(C(=O)CCN1CCOCC1)c1ccccc1S2,inactive,
CC(=O)N[C@@H](CCC(N)=O)C(=O)O,inactive,
CCCCCCCCCCCl,inactive,
C=CC(=O)N1CCOCC1,inactive,
